# System: PPARg:RXRa DBDmut IVT, anti-RXR (DBD mutation: RXRa K156A/R161A, NR concentration 270 nM, RXRa partner concentration 90 nM)
# Experiment: PBM binding z-score (relative to random genomic background probes); higher = stronger binding; sequences stand for … in GC…GCGATTGACAGCGTAGAATGAAGG
# Procedure, shortened: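 Custom Agilent 4×180K protein-binding microarrays carried double-stranded probes, each with a 34-nt variable region. These regions held direct-repeat seeds, single-nucleotide variants, half-site ablations and random human genomic background sequences. Ligand-free nuclear receptor dimers were incubated on the arrays for 1 h, antibodies against each partner (one per run) detected binding, and scanned fluorescence was regression-normalized. Binding z-scores take the random background probes as reference.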
row,Sequence,PBM binding z-score
1,CGTCCAAGGTCAAAGGGCAGTGAAGAGATGACGG,2.96
2,CCGACTGGGGCAGAAAGGTTACCAGACCATCCGG,1.28
3,AGTCAAAGTTCATCTCGGTAACGTAAGATATGCT,0.386
4,TATACAGGGTCAAAGGCCAGAGTACGAATGTCGA,2.36
5,AGAACGAGGGCAATGACTTGATAGCACGGGTGGC,3.17
6,GGAGCGAGGGCAAGTTGATAGCAGAGTTTGATGG,0.723
7,TCTTATAGATCAGCAGGTTAAGAAAGCTGGCCAA,1.67
8,GCTGCTAGGTGAACTGATGGTCAGCTAAAGCTCG,3.85
9,AGAATGACGTTACCAAAGATCAGGGAAACGCTTG,-0.672
10,ATACAAAGGTGATCGTGAGGTCGTTGATACTAAC,1.15
11,GCGTATAGGTAATACAAGGTGAAAGTCCGATTGT,1.36
12,TCTAGCAGGCCAGAAGGTCACTCAAGAGGTACGG,1.1
13,CCTTACGGGTCACTCCAGGTTATAGCGTCGGAGT,2.49
14,ATCTCTAGGTAACAAGTGCAGTGAAAGAGAGGAC,2.78
15,GATACAGGGTCTGCTAGAGGCCAGAGTATGGAAA,-0.826
16,TGTGCTAGGTCAACGATGGTCAGCTAATCTGCTA,2.94
17,ATCTCTAGGGAACCAAGTTCAGTGAATGCCGAAC,0.604
18,TCTATTAGTTGAAGGGCAACCAACGAGTCCGTTT,2.05
19,CGAACTAGGTCAGAACAGGACAGTAAAGGATGAT,7.08
20,CCAGACAGCTGAGAAGGTAACTCAGCCTCGATTA,-0.628

row,Sequence,PBM binding z-score
1,TAGCCCAGGTCATGCGGGCCAGTATAGTGTCGGC,0.638
2,CGAACGAGGGCAGGAGTTGATAGCAAATGCCGAT,1.98
3,TCAGACAGGTGAAGGTAACTAAGGTACGCAGTCG,2.56
4,TCTAGCAGGCCAGAGGGTCACACAAGAGGTACGG,1.19
5,CCTACTGGGCCATTCAGATGTCATTGATCATATG,4.47
6,TCTGCTAGATCAGTTGGTCAGCTAACGAGCTGCC,0.357
7,TATACAGGGACAAAGGCCAGAGTACGAATGTCGA,-0.141
8,ATCTCTAGGTAAAGTTCAGGGAAAGATCGATAGA,2.67
9,AGAATGAGGTTACCAAAGATCAGGGACACGCTTG,4.01
10,TCTAGTAGTTGATTAGGGCAACCGAAACAGCGGA,1.59
11,TCGAGTAGGATACCAATGGGGCATTCAGCTTTCT,1
12,GCTGCTAGGTCAACTGATGATCAGCTAAAGCTCG,4.79
13,GCGACTGGGGCATCAGCCGGTTACCATAACTTAA,3.39
14,TCATATAGGTAAATGCTAGGTGAGAGTCCGATCT,3.83
15,CGAACTAGGTCATTGTCAGGACAGTGAATAGTAA,8.22
16,CGTCAAAGTTCATCTAAGGTAACGTAAAGCACGC,0.47
17,AATAGAGGGTCATCGTAGGCCAGAGTACGCACAG,3.35
18,TCGGGTAGGTTAGTCGGGGCATTCAGCCAACATA,1.77
19,CCTAGCAGGCCAGGGTAACTCAAGCATTTCGCTT,0.216
20,TCTGCTAGGTCAGTTGGTGAGCTAACGAGCTGCC,2.62

# — the supplement of paper PMC6555819
